# Test results published in PubChem BioAssay AID598 (SRMLSC, 2007).
# Hit rate of the full screen: of about 85,000 compounds, about 5,100 (6%) were called active.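 The calls were made as follows: active = viability at or below 40%; inactive = viability above 40%.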 Many of the other results were omitted from the sample, so actives are more common in it than they were.
# Assay: proliferation blockers of H69AR lung cancer cells, primary screen, cell-based, human, 86K library (AID 598);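 also: multidrug resistant small cell line overexpressing MRP-1 efflux transporter; 100% = mean luminescence of untreated control wells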
# Settings: H69AR lung tumor viability, ATP luminescence, 72 h; at 10 µM; stronger effect = lower value
row,SMILES,viability
1,COc1ccc(-n2nnnc2SCC(=O)Nc2ccccc2)cc1,103% (inactive)
2,CCOC(=O)c1c(C)[nH]c(C(=O)COc2ccc3c(c2)OCO3)c1C,81.1% (inactive)
3,COC(=O)c1cccc(N(C(=O)c2ccco2)C(C(=O)NC2CCCC2)c2ccco2)c1 (stereo not given),32.4% (active)
4,O=C(Cn1c(-c2cscn2)nc2ccccc21)Nc1ccc(Cl)cc1,72.9% (inactive)
5,CCOC(=O)c1sc(NC(=O)CCN2CCOCC2)c(C(=O)OCC)c1C,45.7% (inactive)
6,CCOC(=O)NCc1ccc2c(c1)OCO2,113% (inactive)
7,CSc1ncccc1C(=O)OCC(=O)N1CCOCC1,96% (inactive)
8,Cc1cccc(C(=O)Nc2ccccc2N2CCN(c3ccc(F)cc3)CC2)c1,89.6% (inactive)
9,COCCn1c(-c2ccc(OC)c(OC)c2)nc2ccccc21,92.7% (inactive)
10,C1=C(CCNc2ncnc3c2cnn3-c2ccccc2)CCCC1,77% (inactive)
11,COc1ccc(CN(C(=O)CSc2nnc(-c3ccc(OC)c(OC)c3)o2)c2ccc(F)cc2)cc1,65.2% (inactive)
12,CCCCNC(=O)C1(c2ccc(OC)cc2)CCOCC1,93.8% (inactive)
13,CCCCCCc1cc2cc(-c3nnc(-c4ccccc4)o3)c(=O)oc2cc1O,9.42% (active)
14,CCCCCCSc1nsc(N)n1,82.7% (inactive)
15,CCN(CC)S(=O)(=O)c1cccc(C(=O)NCC(=O)OCC(=O)NCc2ccccc2)c1,87.6% (inactive)
16,Cc1ccc(-n2cc3ccc([N+](=O)[O-])cc3n2)cc1,76.8% (inactive)
17,CC(=O)N1CCN(CCN=CC2=C(O)CC(C)(C)CC2=O)CC1,101% (inactive)
18,Cc1ccc(S(=O)(=O)NC(=O)N2CCCC(C)(C)C2)cc1,91% (inactive)
19,Cc1ccc(NC(=O)CCN2CCc3ccccc3C2)cc1,79.4% (inactive)
20,Cc1ccccc1NC(=O)c1cnn(-c2ccccc2)c1NC(=O)c1ccco1,84.4% (inactive)

row,SMILES,viability
1,Cc1cc(=O)oc2cc(NC(=O)C3CC(=O)N(Cc4ccccc4)C3)ccc12 (stereo not given),96.1% (inactive)
2,Fc1ccc2nc(Nc3nc4c(s3)CCCC4)sc2c1,36.1% (active)
3,CCOc1ccc(C(O)Cc2nc3ccccc3n2C)cc1 (stereo not given),96.6% (inactive)
4,CC(C)(C)n1nnnc1C(c1ccc(F)cc1)N1CCN(Cc2ccc3c(c2)OCO3)CC1 (stereo not given),81.2% (inactive)
5,O=C(Nc1ccccc1N1CCN(C(=O)c2ccccc2)CC1)c1ccc2c(c1)OCO2,81.8% (inactive)
6,CCCCCCOc1ccc(OC(=O)c2cccnc2)cc1,99.5% (inactive)
7,COc1ccc(N2CCN(Cc3ccc(Br)s3)CC2)cc1,65.6% (inactive)
8,COc1ccc(C(=O)N(Cc2ccc(N(C)C)cc2)C2CCS(=O)(=O)C2)cc1 (stereo not given),80.1% (inactive)
9,C=CCn1c(SCC(=O)/C(C#N)=C(\C)N)nc2sc(C)c(C)c2c1=O,6.3% (active)
10,Cc1ccc(Nc2nnc(SCc3ccccc3)s2)cc1,98.2% (inactive)
11,COc1ccc(C2CC(=O)n3c(nc4ccccc43)S2)cc1OC (stereo not given),115% (inactive)
12,CC(C)CNC(=O)CC(c1ccccc1)c1c(O)ccc2ccccc12 (stereo not given),92.8% (inactive)
13,Cc1ccc(CCN2CC(C(=O)O)CC2=O)cc1 (stereo not given),91.7% (inactive)
14,COc1ccc(CCNS(=O)(=O)c2ccc(Cl)s2)cc1OC,93% (inactive)
15,CCOc1ccc(C(=O)NC2CCN(C(=O)Nc3ccccc3OC)CC2)cc1,79% (inactive)
16,CCn1c(=O)cc(O)c2ccccc21,83.1% (inactive)
17,Cc1nc2ccc(C(=O)N3CCN(c4ccccc4)CC3)cc2s1,91.5% (inactive)
18,COCCNc1nc(-n2nc(C)cc2C)nc2sc3c(c12)CCCC3,6.95% (active)
19,O=C1NC(Nc2nc3ccccc3s2)(C(F)(F)F)C(=O)N1C1CCCCC1 (stereo not given),13.4% (active)
20,COc1ccc(N2CCN(C(=O)CSc3ncnc4c3cnn4-c3ccc(OC)cc3)CC2)cc1,89.9% (inactive)

row,SMILES,viability
1,CC(C)NC(=O)CSc1nnc(COc2ccccc2Cl)o1,106% (inactive)
2,COc1cccc(-c2nn(C)c3sc(C(=O)N4CCN(c5ccccc5)CC4)cc23)c1,70.9% (inactive)
3,CCOc1ccccc1Nc1nnc(SCC(=O)Nc2cc(C)on2)s1,71.1% (inactive)
4,COc1ccccc1NC(=O)CSc1nnc(C)n1CC1CCCO1 (stereo not given),113% (inactive)
5,Cc1ccccc1NC(=O)Cc1nnc(SCC(=O)N2CCN(c3ccccc3)CC2)n1C,94% (inactive)
6,Cc1nn(C)cc1CNC(=O)Nc1ccc(Cl)cc1,90.8% (inactive)
7,Cc1ccc(F)c(NC(=O)CCc2ccccc2)c1,97.8% (inactive)
8,O=C(c1ccccc1Oc1ccccc1)N1CCN(c2ccc(F)cc2)CC1,100% (inactive)
9,Cc1ccc(OCC(O)CN2CCN(CC(O)COc3ccc(C)cc3Cl)CC2)c(Cl)c1 (stereo not given),1.96% (active)
10,Cc1csc(NC(=O)CN2CCCCCC2)n1,95.1% (inactive)
11,CC(Nc1nc(N2CCCC2)nc2ccccc12)c1ccccc1 (stereo not given),12.4% (active)
12,CC1CCCC(C)N1CCCNC(=O)c1cc2c(=O)n(C)c3ccccc3c2n1C (stereo not given),69.1% (inactive)
13,COc1cc(OC)c(NC(=O)c2ccc(Br)o2)cc1Cl,58.5% (inactive)
14,Cn1c(=O)c2c(SCC(=O)N3CCOCC3)nc(C3CC3)nc2n(C)c1=O,81.8% (inactive)
15,CCCCNC(=O)CSc1nccn1Cc1ccccc1,99.2% (inactive)
16,COc1ccc(C2C(C(C)=O)=C(O)C(=O)N2c2nccs2)cc1 (stereo not given),106% (inactive)
17,Cc1csc(NC(=O)NC2(C(F)(F)F)Oc3ccccc3O2)n1,22.9% (active)
18,CC1CN(S(=O)(=O)c2ccccc2)C(C)CN1S(=O)(=O)c1ccccc1 (stereo not given),101% (inactive)
19,NC1=NC(=O)C2(COC(c3ccccc3Cl)OC2)S1 (stereo not given),92.6% (inactive)
20,O=c1c(-c2ccc3c(c2)OCCO3)c(C(F)(F)F)oc2cc(O)cc(O)c12,39% (active)
